Laboratory results published in ChEMBL document CHEMBL3988442, “University of Dundee, Small-Polar-MMV Screening Library” (2021).
Several values for one entry are separate records, joined by “and”; a condition that tells them apart may be missing. Identical values can stand only once. For some assays here: Entries with a potency or affinity are not part of this list.

Assays:
Design in all cases: scale not given: direction of the effect not stated beside the values
[1] = target: Protein translocase subunit SecA (Escherichia coli (strain K12)) (UniProt P10408); assay: Assay to Identify E. coli SecA ATPase Inhibitors; format: functional; conditions: 30 µM
Sequence of Protein translocase subunit SecA (Escherichia coli (strain K12)) (P10408 whole entry): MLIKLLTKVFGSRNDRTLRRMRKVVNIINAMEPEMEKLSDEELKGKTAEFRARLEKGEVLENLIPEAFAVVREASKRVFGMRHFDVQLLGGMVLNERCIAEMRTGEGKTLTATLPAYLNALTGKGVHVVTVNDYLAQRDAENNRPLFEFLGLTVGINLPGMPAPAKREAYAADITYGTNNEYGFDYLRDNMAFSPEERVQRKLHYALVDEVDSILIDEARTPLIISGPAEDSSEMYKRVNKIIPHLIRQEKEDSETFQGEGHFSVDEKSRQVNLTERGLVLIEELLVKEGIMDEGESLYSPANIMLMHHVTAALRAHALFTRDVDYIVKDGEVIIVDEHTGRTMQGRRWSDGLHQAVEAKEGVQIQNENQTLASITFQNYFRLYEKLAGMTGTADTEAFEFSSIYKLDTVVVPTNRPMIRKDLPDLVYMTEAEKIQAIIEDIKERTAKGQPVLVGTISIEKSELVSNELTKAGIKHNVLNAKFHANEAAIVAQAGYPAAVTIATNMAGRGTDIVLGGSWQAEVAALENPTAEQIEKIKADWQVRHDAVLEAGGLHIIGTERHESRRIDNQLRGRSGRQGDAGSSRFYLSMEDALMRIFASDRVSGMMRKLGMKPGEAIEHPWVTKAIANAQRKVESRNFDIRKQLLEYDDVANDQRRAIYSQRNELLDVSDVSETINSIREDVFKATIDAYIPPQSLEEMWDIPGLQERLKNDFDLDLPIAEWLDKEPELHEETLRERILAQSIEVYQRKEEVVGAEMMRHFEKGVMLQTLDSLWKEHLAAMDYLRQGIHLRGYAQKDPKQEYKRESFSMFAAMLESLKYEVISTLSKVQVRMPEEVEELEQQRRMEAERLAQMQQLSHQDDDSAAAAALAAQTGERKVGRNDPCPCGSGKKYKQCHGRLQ

[2] = target: T1, Ubiquitin-activating enzyme e1, putative (Leishmania donovani (strain BPK282A1)) (UniProt E9BSI1); assay: Leishmania donovani Ubiquitin Activating Enzyme (LdE1); format: functional; conditions: 30 µM
T1 sequence (whole entry): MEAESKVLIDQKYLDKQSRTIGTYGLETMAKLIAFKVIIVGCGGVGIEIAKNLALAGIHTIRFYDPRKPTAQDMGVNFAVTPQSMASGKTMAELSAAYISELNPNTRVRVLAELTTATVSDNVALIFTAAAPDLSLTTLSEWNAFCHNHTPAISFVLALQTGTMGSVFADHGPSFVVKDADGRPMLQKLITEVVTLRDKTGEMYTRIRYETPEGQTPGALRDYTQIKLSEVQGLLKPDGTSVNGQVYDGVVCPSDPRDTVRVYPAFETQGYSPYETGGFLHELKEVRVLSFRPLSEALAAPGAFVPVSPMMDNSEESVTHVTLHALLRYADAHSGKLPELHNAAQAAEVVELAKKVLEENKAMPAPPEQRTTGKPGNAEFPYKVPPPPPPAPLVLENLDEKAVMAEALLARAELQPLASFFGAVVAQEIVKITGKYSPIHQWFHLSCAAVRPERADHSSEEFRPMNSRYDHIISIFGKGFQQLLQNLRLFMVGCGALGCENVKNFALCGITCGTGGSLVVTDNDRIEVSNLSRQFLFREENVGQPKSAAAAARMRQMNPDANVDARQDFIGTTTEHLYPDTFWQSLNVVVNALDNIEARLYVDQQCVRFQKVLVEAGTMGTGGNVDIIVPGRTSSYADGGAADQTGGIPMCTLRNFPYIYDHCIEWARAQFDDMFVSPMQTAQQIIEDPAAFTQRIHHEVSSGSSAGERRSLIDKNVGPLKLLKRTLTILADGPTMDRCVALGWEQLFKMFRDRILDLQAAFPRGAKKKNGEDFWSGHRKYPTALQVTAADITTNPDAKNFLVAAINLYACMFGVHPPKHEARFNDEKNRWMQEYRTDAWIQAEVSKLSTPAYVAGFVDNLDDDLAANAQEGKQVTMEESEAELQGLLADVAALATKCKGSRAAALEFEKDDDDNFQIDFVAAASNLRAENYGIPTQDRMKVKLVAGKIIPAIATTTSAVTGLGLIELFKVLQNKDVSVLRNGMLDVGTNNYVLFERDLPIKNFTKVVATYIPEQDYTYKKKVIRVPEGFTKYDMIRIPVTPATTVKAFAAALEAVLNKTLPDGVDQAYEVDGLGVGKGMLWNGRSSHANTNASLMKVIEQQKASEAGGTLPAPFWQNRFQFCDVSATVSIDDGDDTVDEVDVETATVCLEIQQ

[3] = target: Sialic acid-binding Ig-like lectin 9 (Homo sapiens) (UniProt Q9Y336); assay: Hs-Siglec9 ALPHAscreen SOP 20170721; conditions: 10 µM
Sequence of Sialic acid-binding Ig-like lectin 9 (Homo sapiens) (Q9Y336 whole entry): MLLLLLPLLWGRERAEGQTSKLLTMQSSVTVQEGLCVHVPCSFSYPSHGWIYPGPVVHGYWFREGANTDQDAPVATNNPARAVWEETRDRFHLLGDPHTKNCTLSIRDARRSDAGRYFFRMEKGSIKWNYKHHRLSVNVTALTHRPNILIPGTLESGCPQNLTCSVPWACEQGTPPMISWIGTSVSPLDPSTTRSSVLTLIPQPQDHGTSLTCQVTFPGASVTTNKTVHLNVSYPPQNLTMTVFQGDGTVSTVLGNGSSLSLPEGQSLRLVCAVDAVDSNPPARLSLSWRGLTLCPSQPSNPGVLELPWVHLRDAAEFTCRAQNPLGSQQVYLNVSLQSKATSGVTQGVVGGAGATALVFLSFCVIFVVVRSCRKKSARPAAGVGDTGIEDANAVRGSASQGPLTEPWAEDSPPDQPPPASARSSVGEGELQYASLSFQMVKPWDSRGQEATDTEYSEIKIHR

Trypanosoma cruzi = assay: Trypanosoma cruzi phosphomannomutase and mannose-1-phosphate guanylyltransferase assay; format: functional; conditions: 10 µM
[4] = target: T2, Arginase-2, mitochondrial (Homo sapiens) (UniProt P78540); assay: in vitro enzyme assay to detect the production of urea directly proportional to the activity of Arginase II; format: functional; note: in the data most compounds retested in dose-response had high values
T2 sequence (whole entry): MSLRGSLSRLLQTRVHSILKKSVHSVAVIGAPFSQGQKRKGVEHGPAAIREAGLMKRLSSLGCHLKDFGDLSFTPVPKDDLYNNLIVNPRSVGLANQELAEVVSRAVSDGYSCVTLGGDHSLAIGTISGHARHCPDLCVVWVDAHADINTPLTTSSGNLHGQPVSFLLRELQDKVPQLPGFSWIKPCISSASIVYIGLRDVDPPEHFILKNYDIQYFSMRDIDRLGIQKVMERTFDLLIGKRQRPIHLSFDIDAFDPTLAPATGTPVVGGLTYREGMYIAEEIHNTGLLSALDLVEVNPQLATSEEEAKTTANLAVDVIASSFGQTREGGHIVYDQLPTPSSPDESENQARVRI

[5] = target: T3, Proteasome subunit beta (Trypanosoma cruzi) (UniProt O96673); assay: Trypanosoma cruzi proteasome chymotrypsin-like activity (TcProtChymo) assay.; note: in the data most compounds retested in dose-response had high values; format: functional; conditions: 9.37 µM
T3 sequence (whole entry): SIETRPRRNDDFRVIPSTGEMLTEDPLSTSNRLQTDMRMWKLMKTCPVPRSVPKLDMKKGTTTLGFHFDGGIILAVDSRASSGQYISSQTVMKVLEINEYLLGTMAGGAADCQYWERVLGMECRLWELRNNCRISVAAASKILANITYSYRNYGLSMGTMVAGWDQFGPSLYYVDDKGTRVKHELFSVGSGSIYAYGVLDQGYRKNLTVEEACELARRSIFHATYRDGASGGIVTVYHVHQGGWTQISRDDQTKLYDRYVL

Homo sapiens = species: Homo sapiens; assay: To identify inhibition of the IFN signalling (Jak-Stat) pathway via expression of an eGFP reporter gene under the control of an IFN-stimulated response element (ISRE) containing MxA promoter.; format: functional; conditions: 30 µM
[6] = target: T4, Tyrosyl-tRNA synthetase, putative (Trypanosoma cruzi (strain CL Brener)) (UniProt Q4DSP6); assay: Trypanosoma cruzi tyrosyl tRNA synthetase (TcYRS) _High Tyrosine SOP; format: functional; conditions: 30 µM; note: in the data most compounds retested in dose-response had high values
T4 sequence (whole entry): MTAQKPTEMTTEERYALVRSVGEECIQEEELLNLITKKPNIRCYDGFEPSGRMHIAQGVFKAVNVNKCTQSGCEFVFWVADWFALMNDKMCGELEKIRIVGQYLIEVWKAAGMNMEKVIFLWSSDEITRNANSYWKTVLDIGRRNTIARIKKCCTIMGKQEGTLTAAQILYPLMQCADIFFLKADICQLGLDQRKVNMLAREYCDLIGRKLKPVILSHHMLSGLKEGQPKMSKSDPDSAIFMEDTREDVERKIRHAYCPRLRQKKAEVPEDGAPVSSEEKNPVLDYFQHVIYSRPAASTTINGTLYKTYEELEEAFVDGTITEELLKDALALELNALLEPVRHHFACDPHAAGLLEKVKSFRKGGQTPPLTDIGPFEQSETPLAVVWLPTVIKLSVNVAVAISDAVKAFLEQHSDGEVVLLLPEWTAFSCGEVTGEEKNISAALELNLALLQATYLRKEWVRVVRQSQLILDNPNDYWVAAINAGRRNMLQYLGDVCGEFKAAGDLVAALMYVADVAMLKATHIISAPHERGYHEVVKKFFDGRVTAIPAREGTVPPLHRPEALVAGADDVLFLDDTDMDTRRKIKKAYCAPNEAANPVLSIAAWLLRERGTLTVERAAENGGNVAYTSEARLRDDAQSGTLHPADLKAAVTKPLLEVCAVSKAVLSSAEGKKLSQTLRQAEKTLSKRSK

[7] = target: T4, Tyrosyl-tRNA synthetase, putative (Trypanosoma cruzi (strain CL Brener)); assay: Trypanosoma cruzi tyrosyl tRNA synthetase (TcYRS) SOP; format: functional; conditions: 30 µM
[8] = target: Chromo domain-containing protein 1 (Saccharomyces cerevisiae (strain ATCC 204508 / S288c) (Baker's yeast)) (UniProt P32657); assay: ScCHD-1 Enzyme Inhibition Assay; format: functional; conditions: 30 µM; note: in the data most compounds retested in dose-response had high values
Sequence of Chromo domain-containing protein 1 (Saccharomyces cerevisiae (strain ATCC 204508 / S288c) (Baker's yeast)) (P32657 whole entry, the tested form may be a part): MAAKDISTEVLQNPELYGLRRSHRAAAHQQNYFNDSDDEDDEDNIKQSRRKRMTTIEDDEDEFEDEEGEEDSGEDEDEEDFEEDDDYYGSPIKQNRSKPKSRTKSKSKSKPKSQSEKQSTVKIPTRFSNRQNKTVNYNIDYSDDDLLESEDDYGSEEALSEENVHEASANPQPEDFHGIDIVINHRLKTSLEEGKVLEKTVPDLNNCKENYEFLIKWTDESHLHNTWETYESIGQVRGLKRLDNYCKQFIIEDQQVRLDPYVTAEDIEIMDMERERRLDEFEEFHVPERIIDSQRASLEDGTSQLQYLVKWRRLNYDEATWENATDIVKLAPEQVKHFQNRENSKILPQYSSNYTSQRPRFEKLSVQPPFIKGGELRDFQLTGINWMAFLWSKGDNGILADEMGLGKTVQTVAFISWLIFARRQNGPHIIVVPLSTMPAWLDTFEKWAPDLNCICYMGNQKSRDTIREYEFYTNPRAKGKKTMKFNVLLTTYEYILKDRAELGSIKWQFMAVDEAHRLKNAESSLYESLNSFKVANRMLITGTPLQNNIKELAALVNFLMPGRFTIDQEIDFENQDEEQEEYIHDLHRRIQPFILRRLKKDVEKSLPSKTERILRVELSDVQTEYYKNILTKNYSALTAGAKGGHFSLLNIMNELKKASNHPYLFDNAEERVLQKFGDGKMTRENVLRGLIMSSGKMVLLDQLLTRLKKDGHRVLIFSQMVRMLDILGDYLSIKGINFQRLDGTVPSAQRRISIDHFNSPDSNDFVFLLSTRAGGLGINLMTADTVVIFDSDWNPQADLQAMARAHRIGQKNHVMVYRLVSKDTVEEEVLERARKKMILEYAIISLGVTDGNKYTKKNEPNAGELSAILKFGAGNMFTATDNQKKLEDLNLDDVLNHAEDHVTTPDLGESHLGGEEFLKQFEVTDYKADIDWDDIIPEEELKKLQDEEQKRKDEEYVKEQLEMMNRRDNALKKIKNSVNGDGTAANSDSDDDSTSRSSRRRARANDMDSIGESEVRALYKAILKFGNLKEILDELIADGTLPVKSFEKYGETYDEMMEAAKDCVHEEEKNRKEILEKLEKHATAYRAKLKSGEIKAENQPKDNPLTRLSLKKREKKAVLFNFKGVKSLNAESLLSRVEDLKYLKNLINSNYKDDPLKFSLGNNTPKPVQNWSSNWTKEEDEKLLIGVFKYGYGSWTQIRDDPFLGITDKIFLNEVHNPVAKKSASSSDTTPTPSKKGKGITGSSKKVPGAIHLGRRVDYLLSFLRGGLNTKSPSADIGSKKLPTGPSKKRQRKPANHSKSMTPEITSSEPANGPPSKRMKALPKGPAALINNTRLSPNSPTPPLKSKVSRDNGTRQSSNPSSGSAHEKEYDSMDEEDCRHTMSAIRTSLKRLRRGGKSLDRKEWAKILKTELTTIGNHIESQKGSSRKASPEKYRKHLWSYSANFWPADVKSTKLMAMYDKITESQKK

[9] = target: AMP-activated protein kinase, AMPK (Homo sapiens) (UniProt P54646+O43741+P54619+Q9UGJ0+Q9Y478+Q13131+Q9UGI9); assay: AMP-dependent Kinase enzyme assay. An in vitro enzyme assay that detects ADP turnover that is directly proportional to AMPK activity. This uses naive AMPK that is activated during the assay with MK-8722; format: functional; conditions: 30 µM
N/A = assay: Trypanosoma cruzi proteasome luciferase counter-screen; format: functional; conditions: 9.37 µM

Work on `COc1ccc2c(c1)OCC(CNC(=O)c1ccc(=O)n(C)c1)C2` (stereo unspecified) yielded a Percent Effect [1] of -9.07%, a Percent Effect [2] of -2.7% and a Percent Effect [3] of 20.7%. For the same molecule, the Percent Effect (Trypanosoma cruzi) was 5.72%, the Percent Effect ([4]; 30 µM) was -5.95% and the Percent Effect ([4]; 33.3 µM) was 17.8%. It also gave a Percent Effect [5] of 12.5%, a Percent Effect (Homo sapiens) of 9.66% and a Percent Effect [6] of 4.79%. It also gave a Percent Effect [7] of 9.76% and a Percent Effect [8] of 0.784%.
Molecule `CN(C)CC1(O)CCN(S(=O)(=O)c2ccc(F)c(F)c2)C1` (stereo unspecified) has a Percent Effect [1] of -6.44%, a Percent Effect [2] of 23% and a Percent Effect [9] of -0.681%. For the same molecule, the Percent Effect [3] was -1.29%, the Percent Effect (Trypanosoma cruzi) was 5.34% and the Percent Effect ([4]; 33.3 µM) was -3.48%. The Percent Effect [5] was 20.9%, the Percent Effect (Homo sapiens) was 1.49% and the Percent Effect [6] was 3.23%. The Percent Effect [7] was 6.49% and the Percent Effect [8] was -21.7%.
Work on `CN1CCOC(CNC(=O)CCCOc2ccccc2F)C1` (stereo unspecified) yielded a Percent Effect [1] of -2.16%, a Percent Effect [2] of 12.8% and a Percent Effect [3] of 3.45%. The Percent Effect (Trypanosoma cruzi) was 1.6%, the Percent Effect ([4]; 33.3 µM) was 2.87% and the Percent Effect [5] was 18.5%. For the same molecule, the Percent Effect (Homo sapiens) was 18.2%, the Percent Effect [6] was 10.1% and the Percent Effect [7] was 22.9%. For the same molecule, the Percent Effect [8] was -4.86%.
With `COc1cccc(-c2noc(C3CCN(Cc4cccs4)C3)n2)c1` (stereo unspecified) the Percent Effect [1] was 4.18%, the Percent Effect [2] was 4% and the Percent Effect [3] was -7.16%. The Percent Effect (Trypanosoma cruzi) was -5.33%, the Percent Effect ([4]; 33.3 µM) was 1.77% and the Percent Effect [5] was 57.3% and 54.2% and 60.1%. For the same molecule, the Percent Effect (N/A) was 26.2% and 26.8%, the Percent Effect (Homo sapiens) was 16% and the Percent Effect [6] was -3.17%. It also gave a Percent Effect [7] of 7.5% and a Percent Effect [8] of -23.7%.
Work on `Cc1ccc(NC(=O)C2=CN=S=N2)cc1` yielded a Percent Effect [1] of 1.26%, a Percent Effect [2] of 17.3% and a Percent Effect [3] of -13.9%. For the same molecule, the Percent Effect (Trypanosoma cruzi) was 3.94%, the Percent Effect ([4]; 33.3 µM) was 0% and the Percent Effect [5] was 84.2% and 80.5% and 69%. For the same molecule, the Percent Effect (N/A) was 45.6% and 45.1%, the Percent Effect (Homo sapiens) was 21.4% and the Percent Effect [6] was 4.23%. The Percent Effect [7] was 10% and the Percent Effect [8] was -20.4%.
`O=C(c1cc[nH]n1)N1CCCC(c2cccc(-n3ccnc3)n2)C1` (stereo unspecified) gave a Percent Effect [1] of -1.25%, a Percent Effect [2] of 12% and a Percent Effect [3] of 2.15%. For the same molecule, the Percent Effect (Trypanosoma cruzi) was -1.77%, the Percent Effect ([4]; 33.3 µM) was 4.42% and the Percent Effect [5] was 8.05%. For the same molecule, the Percent Effect (Homo sapiens) was 13.7%, the Percent Effect [6] was 5.29% and the Percent Effect [7] was 12.5%. For the same molecule, the Percent Effect [8] was -21.6%.
`CS(=O)(=O)N1CCN(C(=O)Cn2ccc3c(Cl)cccc32)CC1` showed a Percent Effect [1] of -4.17%, a Percent Effect [2] of -2.7% and a Percent Effect [3] of -2.63%. For the same molecule, the Percent Effect (Trypanosoma cruzi) was -7.08%, the Percent Effect ([4]; 30 µM) was 5.95% and the Percent Effect ([4]; 33.3 µM) was -3.15%. It also gave a Percent Effect [5] of 18.1%, a Percent Effect (Homo sapiens) of 4.83% and a Percent Effect [6] of 2.66%. For the same molecule, the Percent Effect [7] was 2.44% and the Percent Effect [8] was -0.985%.
`COc1ccc(C(C)NC(=O)NCCCn2cncn2)cc1F` (stereo unspecified) gave a Percent Effect [1] of -2.93%, a Percent Effect [2] of 16% and a Percent Effect [3] of 2.65%. For the same molecule, the Percent Effect (Trypanosoma cruzi) was -0.602%, the Percent Effect ([4]; 33.3 µM) was 1.77% and the Percent Effect [5] was 8.57%. It also gave a Percent Effect (Homo sapiens) of -15.1%, a Percent Effect [6] of 6.84% and a Percent Effect [7] of 17.9%. For the same molecule, the Percent Effect [8] was -9.21%.
Molecule `CCn1ncc(NC(=O)c2cc(C3CC3)nc3c2c(C)nn3C)c1C` has a Percent Effect [1] of -5.7%, a Percent Effect [2] of 20% and a Percent Effect [3] of -4.48%. For the same molecule, the Percent Effect (Trypanosoma cruzi) was 3.75%, the Percent Effect ([4]; 33.3 µM) was -2.21% and the Percent Effect [5] was 22%. For the same molecule, the Percent Effect (Homo sapiens) was 14.6%, the Percent Effect [6] was 2.12% and the Percent Effect [7] was 15%. For the same molecule, the Percent Effect [8] was -28.1%.
In the case of `Nc1nc(CCC(=O)N2CCOC(CC3CCCCC3)C2)cs1` (stereo unspecified), the Percent Effect [1] is reported as -7.43%, the Percent Effect [2] is reported as 0% and the Percent Effect [3] is reported as 6.25%. The Percent Effect (Trypanosoma cruzi) was 11.3%, the Percent Effect ([4]; 30 µM) was 3.78% and the Percent Effect ([4]; 33.3 µM) was -2.45%. For the same molecule, the Percent Effect [5] was 3.25%, the Percent Effect (Homo sapiens) was 10.9% and the Percent Effect [6] was 9.04%. It also gave a Percent Effect [7] of 19.5% and a Percent Effect [8] of 5.38%.
With `Cc1nc(C2CCN(C(=O)CO)CC2)cc(N2CCOCC2)n1` the Percent Effect [1] was -2.95%, the Percent Effect [2] was 8.11% and the Percent Effect [3] was 8.92%. It also gave a Percent Effect (Trypanosoma cruzi) of 8.05%, a Percent Effect ([4]; 33.3 µM) of 22% and a Percent Effect [5] of 8.22%. For the same molecule, the Percent Effect (Homo sapiens) was -12.6%, the Percent Effect [6] was 6.92% and the Percent Effect [7] was 17.1%. For the same molecule, the Percent Effect [8] was 0.691%.
